# This is part of a sample that, as a whole, favours compounds with a hit. Of some 83,000 tested, about 20% had one in any assay.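 Assay: single dose, 48 h. Readout: percent growth (0 = no net growth; negative = cell death). Active: <10.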 A number with no mark means an inactive call. Active and inactive are the calls of the source.
# Assays:
# Experiment in all cases: NCI-60 one-dose screen, 48 h (100 = growth as untreated, 0 = no growth, -100 = all killed)
# Conditions in all cases: 10 µM unless noted
# [1] = test system: NCI-H23 lung
# [2] = test system: NCI-H226 lung
# [3] = test system: NCI-H322M lung
# [4] = test system: HOP-62 NSCLC
# [5] = test system: NCI-H460 lung
# [6] = test system: HOP-92 NSCLC
# [7] = test system: NCI-H522 lung
# [8] = test system: A549/ATCC NSCLC
# [9] = test system: 786-0 renal
# [10] = test system: COLO 205 colon
# [11] = test system: DU-145 prostate
# [12] = test system: K-562 leukemia
# [13] = test system: MALME-3M melanoma
# [14] = test system: MDA-MB-231 breast
# [15] = test system: RXF 393 renal
# [16] = test system: SF-268 CNS
# [17] = test system: SF-295 CNS
# [18] = test system: SF-539 CNS
# [19] = test system: UACC-257 melanoma
# [20] = test system: M14 melanoma
Compound,growth [1],growth [2] [%],growth [3] [%],growth [4] [%],growth [5],growth [6] [%],growth [7] [%],growth [8] [%],growth [9] [%],growth [10] [%],growth [11] [%],growth [12] [%],growth [13] [%],growth [14] [%],growth [15] [%],growth [16] [%],growth [17] [%],growth [18],growth [19] [%],growth [20]
CCN(CC)CCCC(C)Nc1cnc(C(=O)Nc2cc(C)cc3cccnc23)cn1 (stereo not given),96.3%,60.4,84.2,91.2,79.5%,51.4,96.8,72.8,88.2,37,80.7,25.9,107,89.2,72.3,66.1,98.9,86.9%,71.7,98.6%
Cc1cc(C)c2c(n1)sc1c(Nc3ccc(O)cc3)ncnc12,9.96% (active),32.4,46.2,18.5,10.1%,35.5,32.4,26.7,12.6,33,21.3,45.1,63.9,59,32,19.3,18.3,3.84% (active),38.7,-21.5% (active)
COc1ccc(/C=C2\N=C(c3cccnc3)N(c3ccccc3)NC2=O)cc1,95.8%,86.8,94.3,109,96.4%,22.9,98.2,95.7,100,113,104,107,97.4,92.1,89.9,91.9,95.2,103%,102,92.8%
CN(C)c1ccc(/C=N/Nc2nnc3n2N=C(c2ccc(Cl)cc2)CS3)cc1,102%,85,102,104,93.4%,94.5,87.5,81.3,88.1,105,100,79,128,101,69.7,97.8,101,103%,106,100%
O=C(CCc1nc2sc3c(c2c(=O)[nH]1)CCC3)NCc1cn(-c2ccccc2)nc1-c1ccccc1,66.2%,92.2,92.8,80.8,1.28% (active),95.9,78.9,16.5,98.4,75.7,48.7,84.6,47.7,11.4,48.8,65.3,46.2,83.3%,98.5,74.5%
CC(=O)c1c(C)nc(-c2cc(C)cc(Cl)c2)nc1-c1cccc(Oc2ccccc2)c1,86%,84,91,76.2,36.1%,38,59,69.1,70.3,70.2,85.8,19.9,74.8,55,90.5,71,77.3,86%,81.1,31.7%
COc1ccc2[nH]cc(C(c3ccc(Cl)cc3)N3CCCC3)c2c1 (stereo not given),93.2%,98.2,94.3,97.6,101%,79.2,82.1,98.8,102,114,101,90.2,72.8,94.6,82.9,92.5,94,98.2%,91.9,95%
CC(C)(C)c1ccc(Cn2c(-c3nonc3N)nc3ccccc32)cc1,70.7%,83.4,83,82.1,86%,64.3,49.3,68.4,80.4,67.2,83.3,19.1,82.3,81.8,77.8,75.6,71.5,89.7%,76.8,66.9%

# Source: PubChem BioAssay (NCI)
